Experiment [1] in a line: P. berghei load reduction in hepatocytes – cell-based, HepG2, luciferase luminescence, HepG2 viability, primary screen (AID 624349; in the data active = parasite load remaining mostly below about 12%, no sharp cut-off; inactive = mostly above about 10%;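 also: 100% = mean of DMSO negative control wells on the same plate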). The settings on record: P. berghei liver stage in HepG2, luciferase luminescence, concentration not given here; parasite load remaining: stronger effect = lower value; viability: measured here: HepG2 viability without parasites.
The target in experiment [2] is 6-phosphogluconate dehydrogenase, decarboxylating (Homo sapiens) (UniProt P52209). Kind of experiment: inhibition of human phosphogluconate dehydrogenase – biochemical, recombinant enzyme, NADPH absorbance, primary screen (AID 1159550). The settings on record: recombinant 6PGD, NADPH absorbance 341 nm; at 10 µM; stronger effect = higher value.
6-phosphogluconate dehydrogenase, decarboxylating (Homo sapiens), sequence (P52209 whole entry, looked up): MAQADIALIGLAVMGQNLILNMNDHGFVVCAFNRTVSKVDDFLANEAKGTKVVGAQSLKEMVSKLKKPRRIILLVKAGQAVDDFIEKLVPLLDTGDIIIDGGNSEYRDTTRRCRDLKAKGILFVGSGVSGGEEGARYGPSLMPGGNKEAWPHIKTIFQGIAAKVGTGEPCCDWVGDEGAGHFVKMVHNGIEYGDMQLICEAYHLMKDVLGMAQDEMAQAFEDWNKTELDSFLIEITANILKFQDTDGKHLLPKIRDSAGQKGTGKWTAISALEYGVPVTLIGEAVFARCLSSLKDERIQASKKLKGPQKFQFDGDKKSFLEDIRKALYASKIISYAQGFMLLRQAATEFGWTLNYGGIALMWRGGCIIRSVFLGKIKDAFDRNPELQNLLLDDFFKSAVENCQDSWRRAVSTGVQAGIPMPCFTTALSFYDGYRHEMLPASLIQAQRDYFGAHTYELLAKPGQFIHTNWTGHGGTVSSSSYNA
A short description of experiment [3]: viability loss in pontine glioma line – cell-based, SU-DIPG-XIII, MIPE4.0, CellTiter-Glo, qHTS, dose response (AID 1347061; cut-off not given, nearly all actives have AC50 up to about 37 µM;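 also: cells exposed to compound for 48 hours before readout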). The settings on record: CellTiter-Glo ATP luminescence. Background: In ATP-based viability assays light output follows the ATP content of the culture.
The nature of experiment [4]: viability loss in pontine glioma line – cell-based, JHH-DIPG-1, MIPE4.0, CellTiter-Glo, qHTS, dose response (AID 1347062; cut-off not given, nearly all actives have AC50 up to about 27 µM;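 as to AC50: cells exposed to compound for two days before readout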). Conditions: JHH-DIPG-1 viability, CellTiter-Glo ATP luminescence.
A short description of experiment [5]: viability loss in pontine glioma line – cell-based, SU-DIPG-IV, MIPE4.0, CellTiter-Glo, qHTS, dose response (AID 1347063; cut-off not given, nearly all actives have AC50 up to about 30 µM;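 also: compound exposure lasted 48 hours before the viability readout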). Conditions: CellTiter-Glo ATP luminescence.
Experiment [6] is described as follows: viability loss with induced miR-34 in A549 – imaging, A549 dox-inducible miR-34, nuclei and caspase counts, primary screen (AID 1347080;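 active = compounds whose cell count with miR-34 switched on is under 0.7 times the count with it off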). Conditions: A549 miR-34 inducible, Hoechst nuclei count, 48 h.
Experiment [7] is described as follows: MELAS cybrid and Rieske KO viability enhancers – cell-based, MELAS cybrids, Rieske KO mouse fibroblasts, CellTiter-Glo, primary screen (AID 1508586;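 active = mean z-score across replicates of 1.96 or higher in either the MELAS or the Rieske mutant cell line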;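 also: z relative to plate mean and SD of compound and empty wells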). The settings on record: low glucose.
Experiment [8] deals with Mitogen-activated protein kinase 7 (Homo sapiens) (UniProt Q13164). Put plainly: Gal4-ERK5 driven luciferase induction – cell-based, HTS, primary screen (AID 1508626;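 active = luciferase signal above three times the same-plate solvent-only control wells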;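 also: luciferase driven by Gal4-ERK5 fusion binding five Gal4 sites before minimal TATA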). Conditions: HeLa Gal4-ERK5 transactivation, 18 h, at 5 µM, stronger effect = higher value.
Mitogen-activated protein kinase 7 (Homo sapiens), sequence (Q13164 whole entry, looked up, the tested form may be a part): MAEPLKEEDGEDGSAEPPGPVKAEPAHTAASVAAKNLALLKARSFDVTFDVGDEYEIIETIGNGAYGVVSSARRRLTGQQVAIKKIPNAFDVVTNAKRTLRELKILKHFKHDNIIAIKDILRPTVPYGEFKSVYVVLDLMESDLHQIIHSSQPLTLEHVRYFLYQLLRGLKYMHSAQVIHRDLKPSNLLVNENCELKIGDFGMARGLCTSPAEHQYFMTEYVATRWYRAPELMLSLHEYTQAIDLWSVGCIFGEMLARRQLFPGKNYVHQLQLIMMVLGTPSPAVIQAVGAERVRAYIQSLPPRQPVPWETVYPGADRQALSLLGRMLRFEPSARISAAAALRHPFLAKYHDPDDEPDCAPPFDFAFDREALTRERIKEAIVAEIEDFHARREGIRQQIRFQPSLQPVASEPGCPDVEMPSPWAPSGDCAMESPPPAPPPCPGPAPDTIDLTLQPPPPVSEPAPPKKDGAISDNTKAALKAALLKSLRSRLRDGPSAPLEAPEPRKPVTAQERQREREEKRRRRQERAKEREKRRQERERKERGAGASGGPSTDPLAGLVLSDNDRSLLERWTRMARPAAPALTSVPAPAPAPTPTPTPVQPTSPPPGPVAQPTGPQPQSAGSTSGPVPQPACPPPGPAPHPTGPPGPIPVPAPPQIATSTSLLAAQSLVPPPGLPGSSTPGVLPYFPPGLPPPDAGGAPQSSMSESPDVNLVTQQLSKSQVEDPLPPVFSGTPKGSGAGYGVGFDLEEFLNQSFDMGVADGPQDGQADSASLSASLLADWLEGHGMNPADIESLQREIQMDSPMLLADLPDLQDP
The nature of experiment [9]: galactose survival enhancers in mitochondrial complex I cybrids – cell-based, galactose medium, ATP luminescence, primary screen (AID 1645843;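 active = z-score of at least 1.8 in each of two replicates, scored against plate mean and spread of sample wells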;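 also: positive z means more ATP and so rescue of galactose-driven cybrid death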). Conditions: complex I mutant cybrid cells, 72 h, stronger effect = higher value.
Experiment [10] is described as follows: JHH-DIPG-1 glioma cell viability, MIPE5.0 library, CellTiter-Glo luminescence, qHTS (AID 1347067; cut-off not given, nearly all actives have AC50 up to about 26 µM;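 also: cells exposed to compound for 48 hours before readout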). Conditions: JHH-DIPG-1 glioma viability, CellTiter-Glo ATP luminescence.
A short description of experiment [11]: blockers of polyQ-driven CASP3 activation – cell-based (AID 1583). Conditions: polyglutamine-induced caspase-3 activation, cell assay; stronger effect = higher value;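 tested at 10 µM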.
The nature of experiment [12]: yeast 75Q aggregation reduction – 75Q-TubU reporter (AID 1593). The settings on record: Yeast 75Q polyglutamine aggregation reporter.
Experiment [13] is described as follows: restoration of touch response, mutant HTT neurons – whole organism, C. elegans mechanosensory neurons, N-terminal huntingtin (AID 1599). The settings on record: C. elegans polyQ-huntingtin mechanosensory neurons, stronger effect = higher value.
A short description of experiment [14]: blockers of cytochrome c efflux from mitochondria – biochemical, purified mitochondria (AID 1603).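 Also: mouse liver mitochondria challenged with calcium chloride; signal normalized to the plate average as 100%.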 The settings on record: stronger effect = lower value.
Experiment [15] can be described thus: polyglutamine aggregate formation blockers (AID 1604). Conditions: polyglutamine-induced protein aggregation inhibition assay; stronger effect = higher value; tested at 2.5 µM.
A short description of experiment [16]: glutamate transport activators, MN-1 cells, MN-1 cell line (AID 1612).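 Also: tested at 1 µM final; 0% = mean of DMSO vehicle wells on each plate; positive means more glutamate uptake than control and negative means less.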 The settings on record: MN-1 motor neuron cells, stronger effect = higher value.
Experiment [17] in a line: 75Q-TubH aggregate inhibition, S. cerevisiae, yeast (AID 1616). The settings on record: S. cerevisiae 75Q-TubH polyglutamine aggregation suppression; stronger effect = higher value.
A short description of experiment [18]: viability loss in pontine glioma line – cell-based, SU-DIPG-XVII, MIPE5.0, CellTiter-Glo, qHTS, dose response (AID 1347060; cut-off not given, nearly all actives have AC50 up to about 26 µM;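 also: cells exposed to compound for 48 hours before viability readout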). The settings on record: CellTiter-Glo ATP luminescence.
Experiment [19] can be described thus: growth inhibition, single agents and combos, ICB984, cell-based, cisplatin or BGB combos, synergistic combos for chromothripsis tumors (AID 1671451; call rule not given here;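 also: cells exposed for 96 hours before readout; 0% = vehicle DMSO and 100% = killing by high DMSO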). Conditions: ICB984 medulloblastoma cells, drug combinations, stronger effect = higher value.
Where [20] appears, read: stronger effect = lower value, cell number ratio, induced over uninduced.
Setting [21] is: measured here: relative caspase fold change +Dox/-Dox.
[22] abbreviates: measured here: total cells with miR-34 induction, stronger effect = lower value.
[23] abbreviates: measured here: total cells without miR-34 induction.
Setting [24] is: MELAS cybrid survival, CellTiter-Glo 48 h, stronger effect = higher value.
The mark [25] stands for this setting: Rieske KO mouse fibroblast survival, CellTiter-Glo 72 h.

Broadly, the viability is a read-out of living cells in per cent, often relative to untreated cells. One may read the inhibition as the change of the read-out against control, counted positive when it falls. As a reminder, the AC50 is the concentration at which the activity in the assay is half-maximal.

Each structure is given as a SMILES string. Values joined by “and” are separate entries in the source; they are usually repeats but may differ in a detail not shown here. Identical values can stand only once. Results filed as inconclusive are left out. For some of these results: Potency and affinity values are given separately. Active and inactive are the calls of the source.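 The calls were made as follows, unless noted: active = at least 20% inhibition of 6-phosphogluconate dehydrogenase activity; inactive = the rest.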

Consider `C[C@H]1C[C@H]2[C@@H]3CCC4=CC(=O)C=C[C@]4(C)[C@@]3(F)[C@@H](O)C[C@]2(C)[C@@]1(O)C(=O)CO`, for which the parasite load remaining in [1] is 183% (inactive) and 101% (inactive). Further, in [1], the viability is 104% and 71.8%. In experiment [2], the inhibition was -0.85% (inactive). The molecule was called inactive in [3], in experiment [4] and in [5]. The fold change is 0.813 (inactive) in [6] (setting [20]) and 1.45 in experiment [6] (setting [21]). Besides, the cell count in [6] (setting [22]) stood at 6320; in [6] (setting [23]), 7770. The z-score in experiment [7] (setting [24]) is -0.582 (inactive); in experiment [7] (setting [25]), -0.299. Further, the luciferase signal in experiment [8] was 80 AU (inactive).
Regarding `O=C(O)Cc1nn(Cc2ccc(Br)cc2F)c(=O)c2ccccc12`, in experiment [2], the inhibition is 11.5% (inactive). Also, the figures for the fold change in experiment [6] (setting [20]) and in experiment [6] (setting [21]) were 0.972 (inactive) and 0.601, respectively. Further, the cell count in [6] (setting [22]) was 8710; in experiment [6] (setting [23]), 8960. The z-score in experiment [9] is 0.945 (inactive).
As to `Nc1ccn([C@@H]2O[C@H](CO)[C@@H](O)[C@H]2O)c(=O)n1`, the inhibition in experiment [2] was -4.47% (inactive). Moreover, the molecule was called inactive in experiment [3], in experiment [4] and in experiment [10]. The luciferase signal in [8] is 60 AU (inactive).
On to `C[C@@]12C[C@@]3(O)O[C@@H](O1)[C@]1(COC(=O)c4ccccc4)[C@H]3C[C@@]12O[C@@H]1O[C@H](CO)[C@@H](O)[C@H](O)[C@H]1O`, for which the inhibition in [2] was -7.19% (inactive). Further, the call in experiment [3] and in experiment [4] was inactive. In addition, the luciferase signal in experiment [8] is 60 AU (inactive).
Take `COC1=C(OC)C(=O)C(C/C=C(\C)CC/C=C(\C)CC/C=C(\C)CC/C=C(\C)CC/C=C(\C)CC/C=C(\C)CC/C=C(\C)CC/C=C(\C)CC/C=C(\C)CCC=C(C)C)=C(C)C1=O`: the inhibition in experiment [2] was -47.9% (inactive). Moreover, the call in experiment [3] and in experiment [4] was inactive.
Regarding `O=C(O)C1=CCNCC1`, the inhibition in experiment [11] was 3.63%; in experiment [2], 13% (inactive). The molecule further displayed a score in experiment [12] of 1.62. Also, the rescue above control in experiment [13] was -1.41. Besides, the cytochrome c release ratio in [14] stood at 1.01. In [15], the inhibition of aggregation is 45.5%. This molecule also showed a glutamate uptake change in experiment [16] of 8.29%. The molecule further returned an aggregation suppression score in experiment [17] of 1.29. Besides, the fold change in [6] (setting [20]) was 1 (inactive) and 0.973 (inactive); in experiment [6] (setting [21]), 1.35 and 1.1. Also, the cell count in experiment [6] (setting [22]) is 9950 and 8720; in [6] (setting [23]) it was 9930 and 8960. The z-score in experiment [9] is 0.645 (inactive) and -0.22 (inactive).
As to `COc1cc([C@@H]2c3cc4c(cc3[C@@H](O[C@@H]3O[C@@H]5CO[C@@H](c6cccs6)O[C@H]5[C@H](O)[C@H]3O)[C@H]3COC(=O)[C@H]23)OCO4)cc(OC)c1O`, the inhibition in [2] is -2.92% (inactive); in experiment [19] (BGB IC20 combo, at 0.005 µM), 20.5% and 3.66%; in [19] (BGB IC40 combo, at 0.005 µM), -28.7% and -5.88%; in experiment [19] (BGB IC40 combo, at 0.05 µM) it was -11.6% and -12.3%; in experiment [19] (at 0.5 µM), -25.1% (inactive) and -14.4% (inactive); in experiment [19] (cisplatin combo, at 0.05 µM), -14.7% and -16.3%. In addition, the inhibition in experiment [19] (cisplatin combo, at 0.5 µM) was -25.3% and 3.4%; in [19] (cisplatin combo, at 5 µM), -14.6% and 1.51%; in experiment [19] (measured here: 5 uM single agent, at 5 µM), -8.36% and -4.68%. Further, the half-maximal activity concentration (AC50) in [18] is 0.332 µM (active); in experiment [4], 13.2 µM (active); in experiment [5] it was 0.332 µM (active); in experiment [10], 9.34 µM (active). For the same molecule, the luciferase signal in experiment [8] is 72 AU (inactive).
Consider `C[C@H]1O[C@@H](O[C@H]2[C@@H](O)C[C@H](O[C@H]3[C@@H](O)C[C@H](O[C@H]4CC[C@@]5(C)[C@H](CC[C@@H]6[C@@H]5C[C@@H](O)[C@]5(C)[C@@H](C7=CC(=O)OC7)CC[C@]65O)C4)O[C@@H]3C)O[C@@H]2C)C[C@H](O)[C@@H]1O`, for which the parasite load remaining in experiment [1] is -10.5% (inactive) and 8.38% (inactive). In experiment [1], the viability was 46.2% and 21%. Further, the inhibition in [2] is -1.7% (inactive). Also, the AC50 in experiment [18] was 0.166 µM (active); in experiment [3], 0.0959 µM (active); in experiment [4], 0.0303 µM (active); in experiment [5], 0.241 µM (active); in experiment [10] it was 0.0661 µM (active). The fold change is 0.979 (inactive) in experiment [6] (setting [20]) and 2.27 in experiment [6] (setting [21]). The cell count worked out at 512 in experiment [6] (setting [22]) and 523 in [6] (setting [23]). Besides, the z-score in experiment [7] (setting [24]) is -1.21 (inactive); in experiment [7] (setting [25]) it was 0.0199. Moreover, the luciferase signal in experiment [8] is 24 AU (inactive).

The record behind these values is PubChem BioAssay.
